From PubChem BioAssay (NCI)
Compounds without any hit were thinned out: in the full panel of roughly 83,000, 20% have a hit.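 Growth was measured after 48 h exposure to one concentration of compound in 96-well plates. Values under 10 count as active.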 Activity calls are given as the source filed them.

test system: EKVX NSCLC; assay: NCI-60 one-dose screen, 48 h (100 = growth as untreated, 0 = no growth, -100 = all killed); details: 10 µM unless noted
Method: Growth inhibition of the EKVX human Non-Small Cell Lung tumor cell line is measured as a screen for anti-cancer activity. Cells are grown in 96 well plates and exposed to the test compound for 48 hours. Compounds are tested at a single concentration, which is 10^-5 M for most compounds. The reported endpoint is percent growth (GI% or GIPRCNT), where numbers from 0 - 100% represent growth inhibition, and numbers from -100% - 0 represent cell death. For example, a value of 40 represents 60% growth inhibition. A value of 0 means no net growth occurred over the course of the experiment. A value of -40 indicates 40% of cells at the beginning of the experiment died by the end of the experiment. A value of -100 means all cells are dead at the end of the experiment.
NCI-60 Human Tumor Cell Lines Screen was performed using the standard one-dose NCI protocol, which is described in more detail at https://dtp.cancer.gov/discovery_development/nci-60/default.htm.
Compounds with GIPRCNT values below 10 were considered active. Activity score was based on GIPRCNT using the following formula: […]
Score is 0 for GIPRCNT values of 100 or above, 50 for GIPRCNT values of 0, and 100 for GIPRCNT values of -100.

SMILES	growth
NC(=S)N/N=C/c1ccc(OC(=O)COc2cc(Cl)c(Cl)cc2Cl)cn1	106% (inactive)
COc1cc2nc(-c3ccc(C(F)(F)F)cc3)cc(OCCCN3CCCCC3)c2cc1OC	69.4% (inactive)
CN(C)c1ccc(-c2c(C#N)c(N)n3nc(N)c(C#N)c3c2C#N)cc1	76.5% (inactive)
Cc1ccc2[nH]c(=S)n(-c3ccc(S(=O)(=O)Nc4ccc(Cl)nn4)cc3)c(=O)c2c1	97.8% (inactive)
O=C(CCN1CCCC1)Nc1ccc2c(NCc3ccc(F)cc3)c3ccccc3nc2c1	14.6% (inactive)
Cc1c2c(cc[n+]1Cc1ccc(F)cc1)c1ccc(OCc3cccc(F)c3)cc1n2Cc1cccc(F)c1	-23.5% (active)
CCN(CC)CCSCCCNc1c(C)cnc2cc(Cl)ccc12	87.4% (inactive)
Clc1ccc(N2N=C(c3cccc(Nc4ccncc4)c3)CC2c2ccccc2)cc1 (stereo not given)	82.5% (inactive)
COc1ccc(-c2c(-c3ccccc3)noc2N)cc1OC	99.7% (inactive)
C=C(C)[C@@H]1CC[C@]2(C(=O)NCCCN(CCC#N)CCC#N)CC[C@]3(C)[C@H](CC[C@@H]4[C@@]5(C)CCC(=O)C(C)(C)[C@@H]5CC[C@]43C)[C@@H]12	91% (inactive)
CN(Cc1ccccc1)c1nc(Cl)c(C2CC(c3ccc(Cl)cc3)=Cc3[nH][nH]c(=O)c32)s1 (stereo not given)	99.6% (inactive)
CC(N)C(=O)NNc1n[nH]c(=S)n1N (stereo not given)	93.9% (inactive)
Cn1ncc2c(Nc3ccccc3Cl)nc(Cl)nc21	89.8% (inactive)
COc1cc(NCC(O)CN(CC(C)C)CC(C)C)c2nc(C)ccc2c1 (stereo not given)	79.8% (inactive)
Cc1cc(NC(=O)c2cnc(N3CCN(CCOCCOCCOCCOCCC(=O)N[C@H](C(=O)N4C[C@H](O)C[C@H]4C(=O)N[C@@H](C)c4ccc(-c5scnc5C)cc4)C(C)(C)C)CC3)cn2)c2ncccc2c1	60% (inactive)
Cc1ccc(O)c(C(=O)O)c1	118% (inactive)
C=C1C(=O)O[C@H]2[C@H]1CC/C(CNC(=O)/C=C/c1ccccc1F)=C\CC[C@@]1(C)O[C@@H]21	-18.9% (active)
Cc1nc2sc(C(=O)Nc3ccccc3)c(N)c2cc1C(=O)c1ccc(C(F)(F)F)cc1	79.3% (inactive)
COc1cc(OC)c(/C=C/C(=O)c2ccc(Nc3ncnc4ccccc34)cc2)c(OC)c1	2.86% (active)
COc1ccc(/C=C\c2nc3ccccc3s2)cc1OP(=O)(O)O	76.8% (inactive)

SMILES	growth
COc1ccc(C(=O)c2cc3c(N)c(C(=O)Nc4cccc(Cl)c4C)sc3nc2C)cc1	39.6% (inactive)
C1=C2CNCC3=Cc4ccc5ccccc5c4OC23Oc2c1ccc1ccccc21	66.4% (inactive)
COc1nccnn1	107% (inactive)
CCCCN(CCCC)CCc1c(C)cc(C)c(CCN(CCCC)CCCC)c1O	14.4% (inactive)
CCCCCOc1ccc(/C=N/Nc2cc(C)nc3ccc(Br)cc23)cc1	76.3% (inactive)
Cc1ccc(/C=C/C(=O)c2ccc(N)cc2)c(C)c1	109% (inactive)
Cc1c(C2=CCCCC2)c2ccccn2c1C(=O)c1cccc(S(=O)(=O)N2CCOCC2)c1	68.7% (inactive)
Cc1cccc(Oc2ccc(Nc3ncnc4ccc(NC(=O)CNCCO)cc34)cc2Cl)c1	34.9% (inactive)
Cc1cc2cc3cc(C)c(N)cc3[n+](C)c2cc1N	14.3% (inactive)
O=C(Nc1cccc(C2=NCCN2)c1)c1ccc(OCCCOc2ccc(C(=O)Nc3cccc(C4=NCCN4)c3)cc2)cc1	69.4% (inactive)
Nc1ncc(C#Cc2cncc(NC(=O)c3cccc(C(F)(F)F)c3)c2)c2cccnc12	81.6% (inactive)
CC(=O)N1c2ccccc2NC2=C(C(=O)N(Cc3ccccc3)C2(C)C)C1c1ccco1 (stereo not given)	35.4% (inactive)
C=C(C)[C@@H]1CC[C@]2(CO)CC[C@]3(C)[C@H](CC[C@@H]4[C@@]5(C)CCCNC(C)(C)[C@@H]5CC[C@]43C)[C@@H]12	63.3% (inactive)
C=Cc1cc[n+](CCCCCCCCCCCC)cc1	105% (inactive)
CCOC(=O)Oc1c(OC)cc(C(=O)O[C@@H]2C[C@@H]3CN4CCc5c([nH]c6cc(OC)ccc56)[C@H]4C[C@@H]3[C@H](C(=O)OC)[C@H]2OC)cc1OC	64.6% (inactive)
N#Cc1c(NC(=O)c2cccc(Br)c2)sc2c1CCCC2	92.3% (inactive)
O=C(OC(OC(=O)c1cc(Cl)cc(Cl)c1)c1cccc2ccccc12)c1ccccc1 (stereo not given)	97.7% (inactive)
Cc1ccc2[nH]c(=O)cc(-n3nncc3COc3ccc(C=O)cc3)c2c1	103% (inactive)
CCOC(=O)c1c(O)cc(-c2ccccc2)cc1-c1sc(N(C)Cc2ccccc2)nc1Cl	101% (inactive)
Cc1c([N+](=O)[O-])cc(C(C)(C)C)cc1[N+](=O)[O-]	98.6% (inactive)
